Screening results as filed in PubChem.
The list is not random: actives were taken first. Their share in the collection is about 2.8%.
MITF act = increases MITF-driven TRPM1 promoter luciferase signal | SK-MEL-5 TRPM1-promoter luciferase, 24 h; % of positive control, neutral wells = 0 | activation, % at 12.5 µM | 300,000 compounds, 0.75% hits | AID 588334;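 active = mean activation of at least 80% with every replicate also reaching 80%; inconclusive = mean reaches 80% but some replicate falls short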;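 note: 0% = neutral control wells and 100% = parthenolide positive control wells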
esBAF inh = blocks esBAF chromatin remodeling in mouse ES cells; Bmi1-luciferase knock-in reporter, 24 h; 100% = twice the neutral-well signal; reporter increase, % at 12.5 µM; 350,000 compounds, 2% hits; AID 602393; in the data active = activation above about 40%; inconclusive = no clear call, values can overlap the other calls;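 note: 0% = median of the plate's neutral control wells and 100% = double that signal; a rise in the Bmi1 reporter signal indicates esBAF inhibition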
Wnt act = Wnt/beta-catenin pathway activation. 300,000 compounds, 1.2% hits. activation, % at 9.35 µM. Wnt/beta-catenin reporter cell assay, activator, plate reader; in the data active = activation above about 30%, passing the limit was not always enough; inconclusive = no clear call, values can overlap the other calls;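 note: 0% = neutral control wells and 100% = positive control wells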
FXN GAA850 act = frataxin GAA850 promoter activation; HEK293 lucGAA850 FXN promoter luciferase reporter, 24 h; percent of 10 µM SAHA response; activation, % at 6 µM; 360,000 compounds, 0.56% hits; AID 540364;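 active = activation above the average of all compounds screened plus 3 SD, cutoff fixed separately per campaign, cut at about 7.5% in these data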;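 note: 0% = DMSO wells and 100% = 10 µM SAHA wells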
An asterisk follows results filed as active; u = inconclusive; x = no result given.

SMILES | MITF act | esBAF inh | Wnt act | FXN GAA850 act
C=CCn1c(COc2ccccc2)nc2ccccc21 | 28.0 | 49.6* | 4.4 | 2.7
CC1(C)Cc2nc3sc(C(N)=O)c(N)c3cc2CO1 | 37.5 | 28.9 | 3.8 | 2.3
CCOc1ccc(C(=O)Nc2ccc3c(c2)OCCO3)cc1OC | 33.9 | 67.0* | -0.6 | 3.1
c1csc(-c2cnc3ccccc3n2)c1 | x | x | 55.3* | 4.2
COc1ccc(/C=C(/NC(=O)c2ccccc2Cl)C(=O)O)cc1 | 2.2 | x | 47.0* | 1.7
O=C(CC(SCCO)c1ccc2c(c1)OCO2)c1cccs1 (stereo unspecified) | 88.2* | 84.0* | 41.9* | 4.0
Cc1nc2ccc(NC(=O)Cc3c(F)cccc3Cl)cc2s1 | 108.0* | x | 39.1* | 4.3
S=c1nc(NCCc2ccccc2Cl)c2ccccc2[nH]1 | 72.0 | 41.4* | 26.0 | 0.6
CC(C)(C)C(=O)c1cnc(Nc2ccccc2Cl)s1 | 143.9* | u | x | 4.3
N#C/C(=C\c1ccc([N+](=O)[O-])cc1)c1ccccn1 | 43.7 | x | 39.5* | 1.5
COc1ccc(-c2csc(NC(C)=O)n2)cc1OC | x | 29.4 | 6.2 | 1.1
CC=Cc1ccc2n(c1=O)C[C@H]1[C@H](CO)[C@@H](C(=O)NCCC)N(Cc3ccccn3)[C@@H]21 (mixture of isomers) | x | -1.0 | x | x
COc1cccc(NC(=O)c2ccco2)c1 | 35.1 | 60.2* | x | 3.6
C[C@@H]1CN([C@@H](C)CO)C(=O)c2cc(-c3cccnc3)cnc2O[C@@H]1CN(C)C(=O)C1CCC1 | x | -2.7 | x | x
Nc1c(C(=O)Nc2ccc3c(c2)OCCO3)nnn1Cc1cccc(F)c1 | 114.9* | 68.6* | u | 0.9
COc1ccc(Cn2c(-c3ccc(Br)cc3)c[n+]3ccccc23)cc1 | -13.8 | -15.7 | 57.8* | 2.4
COc1cccc(CNC(=O)C[C@H]2CC[C@H]3[C@H](COc4ccc(NC(C)=O)cc4C(=O)N3C)O2)c1 | x | 1.4 | x | x
CC(=O)/C(=C(/O)c1ccccc1)c1nc2ccccc2[nH]1 | 85.0* | 37.3 | 6.0 | 0.6
Nc1c(C(=O)Nc2ccc3c(c2)OCCO3)nnn1Cc1ccc(Cl)cc1 | 129.9* | 114.3* | 43.5* | 1.9
Cc1cc(C)c2c(n1)sc1c(=O)n(CC(=O)c3ccccc3)cnc12 | x | 46.7* | u | -0.2
COc1ccc(-c2cc(C(=O)Nc3ccccc3)on2)cc1 | 100.7* | x | 13.2 | -0.4
O=C(COc1cccc(NC(=O)c2ccco2)c1)c1ccccc1 | x | 49.6* | 12.1 | 0.4
O=C(Nc1cccnc1Cl)c1cc(-c2ccco2)on1 | x | 45.7* | 58.5* | 4.2
CCN1C(=O)[C@H]2[C@@H](c3ccc(C)cc3)N3C(=O)N(c4cccc(Cl)c4)C(=O)[C@@]3(Cc3ccc(Cl)cc3)[C@H]2C1=O | -4.4 | -7.8 | -2.6 | 1.4
O=C(C[C@H]1C[C@H]2c3cc(NC(=O)C4CCOCC4)ccc3O[C@H]2[C@H](CO)O1)NCc1ccccn1 | x | -4.7 | x | x
SMILES | MITF act | esBAF inh | Wnt act | FXN GAA850 act
COc1ccccc1-c1nc(-c2ccc(Br)cc2)no1 | 76.2 | 53.7* | x | 3.5
Cc1cccc(N2CCN(c3cccc(C)c3)C2c2cccnc2)c1 | x | 11.7 | 37.4* | 2.5
CC(C)CC#Cc1cnc2c(c1)C(=O)N([C@H](C)CO)C[C@@H](C)[C@@H](CN(C)C(=O)c1ccc3c(c1)OCO3)O2 | x | 1.8 | x | x
O=C(NCCCn1ccnc1)c1sc2cccc(F)c2c1Cl | -8.1 | 4.8 | x | -0.9
CCOC(=O)Oc1ccc2c(=O)c(Oc3cccc(C)c3)coc2c1 | 26.2 | u | 18.2 | 3.3
Cc1ccnc(N(C(=O)c2cccs2)C(=O)c2cccs2)c1 | 30.1 | 8.4 | u | 5.0
COc1cccc(Nc2nc(-c3sc(C)nc3C)cs2)c1 | x | 70.9* | 0.1 | 5.8
COc1ccc(C(=O)NCCn2cc(SCC(=O)NCC3CCCO3)c3ccccc32)cc1 (stereo unspecified) | 0.0 | x | 3.3 | 1.2
CCCCC(=O)Nc1cccc(NC(=O)c2ccc3c(c2)OCO3)c1 | x | x | x | 0.2
Cc1cc(C)n2nc(-c3ccc(F)cc3)cc2n1 | x | 54.5* | 2.3 | 7.0
Cc1ccc(C(=O)Nc2ccc(S(=O)(=O)N3CCOCC3)cc2)cc1C | x | 8.0 | -0.4 | -0.6
S=C(N=Nc1ccccc1)NNc1ccccc1 | 32.0 | 63.3* | 43.5* | 5.8
CCCCCC1(C)NC(=S)N(c2ccccc2)N1 (stereo unspecified) | 1.3 | x | -0.1 | -0.8
Cc1nn(-c2nc3ccccc3[nH]2)c(N)c1-c1ccc(Cl)cc1 | 40.1 | 61.2* | 14.9 | 4.2
COc1ccccc1NC(=O)N[C@H]1CC[C@@H](CC(=O)NCc2ccc(Cl)c(Cl)c2)O[C@@H]1CO | x | 0.3 | x | x
COc1cc(C(=O)Nc2ccc(NC(C)=O)cc2)ccc1OCc1ccccc1 | -2.9 | x | -0.8 | 2.0
